# Laboratory results from the supplement of paper PMC12282887.
# ± gives the standard deviation of the averaged measurements.
# Experiments:
# Experiment in all cases: promoter activity interaction Z-score (Lux/OD deviation from empty-vector control); higher = stronger promoter induction by the compound
# [1] = system: E. coli BW25113 acrABp lux reporter
# Summary of the method: (§1)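 OD600 and luminescence of E. coli BW25113 reporter cultures (40 µl LB Lennox, 384-well plates, 37°C) were measured every 30 min for 12 h. Integration ran over 0–8 h for wild type or 1–9 h for deletion strains, and wells with growth below 10% of the median were dropped. The score is the Z-transformed residual of growth-normalised luminescence fitted against a control.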
# [2] = system: E. coli BW25113 marRABp lux reporter
# Summary of the method: as §1
# [3] = system: E. coli BW25113 micFp lux reporter
# Summary of the method: as §1
# [4] = system: E. coli BW25113 ompFp lux reporter
# Summary of the method: as §1
# [5] = 32.1 µg/ml, genetic background: wild type
# [6] = 32.1 µg/ml, genetic background: ΔmarA
# [7] = 32.1 µg/ml, genetic background: Δrob
# [8] = 32.1 µg/ml, genetic background: ΔsoxS
# [9] = 64.2 µg/ml, genetic background: wild type
# [10] = 64.2 µg/ml, genetic background: ΔmarA
# [11] = 64.2 µg/ml, genetic background: Δrob
# [12] = 64.2 µg/ml, genetic background: ΔsoxS
# [13] = 128.4 µg/ml, genetic background: wild type
# [14] = 128.4 µg/ml, genetic background: ΔmarA
# [15] = 128.4 µg/ml, genetic background: Δrob
# [16] = 128.4 µg/ml, genetic background: ΔsoxS
# [17] = 256.8 µg/ml, genetic background: wild type
# [18] = 256.8 µg/ml, genetic background: ΔmarA
# [19] = 256.8 µg/ml, genetic background: Δrob
# [20] = 256.8 µg/ml, genetic background: ΔsoxS
structure (smiles),measurement,setting,value
CN(C)C(=O)C(CCN1CCC(O)(c2ccc(Cl)cc2)CC1)(c1ccccc1)c1ccccc1 [Loperamide],promoter activity interaction Z-score,[1]; [5],0.0421 ± 0.17
same,promoter activity interaction Z-score,[1]; [6],0.36 ± 0.083
same,promoter activity interaction Z-score,[1]; [7],-0.0142 ± 0.12
same,promoter activity interaction Z-score,[1]; [8],0.372 ± 0.34
same,promoter activity interaction Z-score,[1]; [9],-0.16 ± 0.23
same,promoter activity interaction Z-score,[1]; [10],0.126 ± 1.6
same,promoter activity interaction Z-score,[1]; [11],-0.00894 ± 0.11
same,promoter activity interaction Z-score,[1]; [12],0.114 ± 0.11
same,promoter activity interaction Z-score,[1]; [13],-0.237 ± 0.23
same,promoter activity interaction Z-score,[1]; [14],0.287 ± 0.52
same,promoter activity interaction Z-score,[1]; [15],-0.146 ± 0.17
same,promoter activity interaction Z-score,[1]; [16],0.111 ± 0.11
same,promoter activity interaction Z-score,[1]; [17],0.213 ± 0.0047
same,promoter activity interaction Z-score,[1]; [18],-1.07 ± 0.54
same,promoter activity interaction Z-score,[1]; [19],0.0923 ± 0.42
same,promoter activity interaction Z-score,[1]; [20],-0.358 ± 0.52
same,promoter activity interaction Z-score,[2]; [5],-0.202 ± 0.03
same,promoter activity interaction Z-score,[2]; [6],-0.0422 ± 0.33
same,promoter activity interaction Z-score,[2]; [7],-0.0553 ± 0.2
same,promoter activity interaction Z-score,[2]; [8],-0.22 ± 0.2
same,promoter activity interaction Z-score,[2]; [9],-0.233 ± 0.17
same,promoter activity interaction Z-score,[2]; [10],0.346 ± 0.1
same,promoter activity interaction Z-score,[2]; [11],-0.132 ± 0.024
same,promoter activity interaction Z-score,[2]; [12],-0.171 ± 0.18
same,promoter activity interaction Z-score,[2]; [13],-0.314 ± 0.22
same,promoter activity interaction Z-score,[2]; [14],0.0947 ± 0.21
same,promoter activity interaction Z-score,[2]; [15],-0.192 ± 0.036
same,promoter activity interaction Z-score,[2]; [16],-0.213 ± 0.17
same,promoter activity interaction Z-score,[2]; [17],-0.0275 ± 0.19
same,promoter activity interaction Z-score,[2]; [18],0.711 ± 0.64
same,promoter activity interaction Z-score,[2]; [19],-0.0389 ± 0.11
same,promoter activity interaction Z-score,[2]; [20],-0.046 ± 0.47
same,promoter activity interaction Z-score,[3]; [5],0.145 ± 0.076
same,promoter activity interaction Z-score,[3]; [6],0.0394 ± 0.035
same,promoter activity interaction Z-score,[3]; [7],0.0787 ± 0.17
same,promoter activity interaction Z-score,[3]; [8],-0.0846 ± 0.15
same,promoter activity interaction Z-score,[3]; [9],0.186 ± 0.1
same,promoter activity interaction Z-score,[3]; [10],0.0703 ± 0.0014
same,promoter activity interaction Z-score,[3]; [11],0.0931 ± 0.092
same,promoter activity interaction Z-score,[3]; [12],-0.0463 ± 0.045
same,promoter activity interaction Z-score,[3]; [13],0.0787 ± 0.19
same,promoter activity interaction Z-score,[3]; [14],0.0574 ± 0.025
same,promoter activity interaction Z-score,[3]; [15],0.0936 ± 0.24
same,promoter activity interaction Z-score,[3]; [16],-0.14 ± 0.12
same,promoter activity interaction Z-score,[3]; [17],-0.186 ± 0.52
same,promoter activity interaction Z-score,[3]; [18],-0.0712 ± 0.25
same,promoter activity interaction Z-score,[3]; [19],-0.12 ± 0.022
same,promoter activity interaction Z-score,[3]; [20],-0.469 ± 0.21
same,promoter activity interaction Z-score,[4]; [5],-0.00512 ± 0.32
same,promoter activity interaction Z-score,[4]; [6],0.262 ± 0.052
same,promoter activity interaction Z-score,[4]; [7],0.0272 ± 0.031
same,promoter activity interaction Z-score,[4]; [8],-0.21 ± 0.06
same,promoter activity interaction Z-score,[4]; [9],0.0346 ± 0.0034
same,promoter activity interaction Z-score,[4]; [10],-0.0766 ± 0.0049
same,promoter activity interaction Z-score,[4]; [11],-0.471 ± 0.21
same,promoter activity interaction Z-score,[4]; [12],-0.28 ± 0.26
